Data as given in PubChem BioAssay (NCATS).
Inconclusive results are not listed. The source made the active and inactive calls. Calls follow the shape of the dose curve; as a rule, active = well fitted curve in the direction sought with a large enough effect; inconclusive = small, poorly fitted or top-dose-only effect, or another doubt; inactive = no such curve, though single readings can be large; an effect the other way counts as inactive or inconclusive.

Assays:
[1] = biological target: Cellular tumor antigen p53 (Homo sapiens) (UniProt P04637); assay: Primary qHTS for small molecule compounds that upregulate eGFP-tagged delta133p53alpha (in N-terminal) cells. (AID 2060322); settings: NCI-H358 eGFP-delta133p53alpha fluorescence, 24 h; activation: stronger effect = higher value;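 also: series mostly up to about 56 µM; 0% = DMSO vehicle and 100% = reference activator; nearly all actives have a fitted effect of over 75% in size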
Summary of the method: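 NCI-H358 cells pre-induced 24 h with 10 ng/ml doxycycline to express N-terminal eGFP-delta133p53alpha, then dosed 24 h at 37C without doxycycline; fixed, Hoechst-stained, GFP intensity by laser scanning cytometry, normalized to DMSO (0%) and 57.5 uM 5-azacytidine (100%).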

[2] = biological target: Aldehyde dehydrogenase, mitochondrial (Homo sapiens) (UniProt P05091); assay: qHTS for Inhibitors of the Aldehyde Dehydrogenase Family (ALDH2) Primary screen (AID 2061308);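 also: plate controls were vehicle for no effect and reference inhibitor for full effect; nearly all actives have a fitted effect of over 55% in size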
[3] = biological target: Retinaldehyde dehydrogenase 3 (Homo sapiens) (UniProt P47895); assay: qHTS for Inhibitors of the Aldehyde Dehydrogenase Family (ALDH1A3) Validation screen (AID 2061312); also: % is scaled to controls: 0 for no effect and ±100 for the full control effect; nearly all actives have a fitted effect of over 45% in size
[4] = biological target: Retinaldehyde dehydrogenase 3 (Homo sapiens) (UniProt P47895); assay: qHTS for Inhibitors of the Aldehyde Dehydrogenase Family (ALDH1A3) Primary screen (AID 2061315);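 also: plate controls were DMSO vehicle for no effect and reference inhibitor for full effect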

Sequence of Cellular tumor antigen p53 (Homo sapiens) (P04637 whole entry, looked up): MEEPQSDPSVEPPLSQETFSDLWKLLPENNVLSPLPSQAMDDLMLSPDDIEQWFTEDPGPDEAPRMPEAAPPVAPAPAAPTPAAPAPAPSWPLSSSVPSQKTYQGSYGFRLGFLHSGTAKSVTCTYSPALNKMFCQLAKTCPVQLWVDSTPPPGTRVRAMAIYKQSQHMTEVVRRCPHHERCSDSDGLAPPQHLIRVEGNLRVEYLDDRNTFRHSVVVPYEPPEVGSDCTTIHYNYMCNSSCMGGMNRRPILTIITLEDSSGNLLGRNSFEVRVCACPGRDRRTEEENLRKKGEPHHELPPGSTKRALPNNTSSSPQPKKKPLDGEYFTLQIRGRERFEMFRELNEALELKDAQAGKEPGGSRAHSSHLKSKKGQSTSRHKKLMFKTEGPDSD

COc1cccc(OC)c1-c1nc(C(=O)N[C@@H](CC(C)C)C(=O)O)cn1-c1ccnc2cc(Cl)ccc12
inactive: activation [1] -8.59% | Potency [2] | Potency [3] | Potency [4]

CCOC(=O)Nc1cc(-c2ccc(C)c(NS(C)(=O)=O)c2)nn2c(C)nnc12
inactive: activation [1] 22.9% | Potency [2] | Potency [3] | Potency [4]

COc1cc(Br)c(S(=O)(=O)Nc2ccc(C(F)(F)F)c(O[C@@H]3CCN(C)C3)c2)cc1OC
inactive: activation [1] 12.4% | Potency [2] | Potency [3] | Potency [4]

OC(CC1c2ccccc2-c2cncn21)C1CCCCC1 (configuration not stated)
inactive: activation [1] -7.16% | Potency [2] | Potency [3] | Potency [4]

CN[C@H](CNC(=O)N1CCC[C@@H]([C@@H](OCCNC(=O)OC)c2cccc(Cl)c2)C1)C[C@H]1CCCOC1
inactive: activation [1] 11.5% | Potency [2] | Potency [3] | Potency [4]

CC(F)(F)CN1CCOc2c(nn(-c3ccccc3Cl)c2-c2ccc(Cl)cc2)C1=O
inactive: activation [1] 10% | Potency [2] | Potency [3] | Potency [4]

CO[C@@H]1[C@@H](O[C@H]2O[C@@H](C)[C@H](O[C@@H]3C[C@](C)(O)[C@H](O)[C@@H](C)O3)[C@@H](N(C)C)[C@@H]2O)[C@@H](CC=O)C[C@@H](C)[C@@H](O[C@H]2CC[C@H](N(C)C)[C@H](C)O2)/C=C/C=C/C[C@@H](C)OC(=O)C[C@H]1O
inactive: activation [1] -1.43% | Potency [2] | Potency [3] | Potency [4]

COc1ccccc1-n1c(SCC(=O)Nc2nc3ccc(C)cc3s2)nc2c(c1=O)SCC2
inactive: activation [1] -11.9% | Potency [2] | Potency [3] | Potency [4]

O=C(CNC(=O)c1cccc(C(F)(F)F)c1)N[C@@H]1CCN(Cc2ccc(Cl)cc2)C1
inactive: activation [1] -2.86% | Potency [2] | Potency [3] | Potency [4]

CCc1cc2c(=O)c(-c3nc4ccccc4s3)coc2c(CN2CCCCC2)c1O
inactive: activation [1] 0.955% | Potency [2] | Potency [3] | Potency [4]

Clc1ccc2c(c1)C1=NCCN1c1c(-c3noc(C4CC4)n3)ncn1-2
inactive: activation [1] -0.477% | Potency [2] | Potency [3] | Potency [4]

Oc1ccc([C@H]2COc3cc(O)ccc3C2)cc1
inactive: activation [1] -10.5% | Potency [2] | Potency [3] | Potency [4]

COc1ccc(-c2cnc3ccc(NCc4ccc(S(N)(=O)=O)cc4)nn23)cc1OC
inactive: activation [1] 5.73% | Potency [2] | Potency [3] | Potency [4]

Cc1occc1C(=O)n1ccnc1
inactive: activation [1] 1.43% | Potency [2] | Potency [3] | Potency [4]

O=[N+]([O-])c1cn2c(n1)OC[C@@H](OCc1ccc(-c3ccc(OC(F)(F)F)cc3)nc1)C2
inactive: activation [1] -3.34% | Potency [2] | Potency [3] | Potency [4]

CCOc1nc2cccc(C(=O)O)c2n1Cc1ccc(-c2ccccc2-c2noc(=O)[nH]2)cc1
inactive: activation [1] 0.955% | Potency [2] | Potency [3] | Potency [4]

CN1CCC(NC(=O)c2cc(-c3c(O)cc(O)cc3Oc3ccc([N+](=O)[O-])cc3)on2)CC1
inactive: activation [1] 5.25% | Potency [2] | Potency [3] | Potency [4]

Cc1cc(N2CCN([C@@H]3CN[C@H](C(=O)N4CCSC4)C3)CC2)n(-c2ccccc2)n1
inactive: activation [1] -1.91% | Potency [2] | Potency [3] | Potency [4]

CCOC(=O)C(CCc1ccccc1)NC1CCCN2CCCC(C(=O)O)N2C1=O (configuration not stated)
inactive: activation [1] -9.55% | Potency [2] | Potency [3] | Potency [4]

COc1ccc([C@@H]2N[C@H](C(=O)O)Cc3c2[nH]c2ccccc32)cc1CN1CCN(c2ccccc2F)CC1
inactive: activation [1] 26.7% | Potency [2] | Potency [3] | Potency [4]

NS(=O)(=O)c1ccc(NC(=O)Nc2ccc(F)cc2)cc1
inactive: activation [1] -7.64% | Potency [2] | Potency [3] | Potency [4]

CC(C)(C)c1ccc(-c2nc3c(N4CCN(Cc5ccc6nccnc6c5)CC4)cccc3[nH]2)cc1
inactive: activation [1] -2.86% | Potency [2] | Potency [3] | Potency [4]

Nc1nc(COC(=O)c2ccc([N+](=O)[O-])cc2)nc(Nc2ccccc2)n1
inactive: activation [1] 0.477% | Potency [2] | Potency [3] | Potency [4]

Cn1c(CO)c(-c2ccccc2)c2cc([N+](=O)[O-])ccc21
inactive: activation [1] -4.77% | Potency [2] | Potency [3] | Potency [4]

Cc1ccc2[nH]c(=O)c(C3=NN(C(=O)CCC(=O)O)C(c4ccc(Br)cc4)C3)c(-c3ccccc3)c2c1 (configuration not stated)
inactive: activation [1] -22.4% | Potency [2] | Potency [3] | Potency [4]

CCCCOC(=O)NC(=O)C1c2ccccc2Oc2ccccc21
inactive: activation [1] -11.5% | Potency [2] | Potency [3] | Potency [4]

Cc1cc(OCCN2CCOCC2)nn1-c1ccc2ccccc2c1
inactive: activation [1] 4.3% | Potency [2] | Potency [3] | Potency [4]

CC(C)c1ccccc1OC(=O)NCCc1ccc2ccccc2c1
inactive: activation [1] 2.39% | Potency [2] | Potency [3] | Potency [4]
